In the library only some 3.1% were active in any assay of this set; here they are far more common.
12-hLO inh: 12-hLO (ALOX12) enzyme inhibition; actives 0.12% (n = 150,000); AID 1452; Potency, µM (highest dose often 57.1 µM), for the others: top-dose activity change, negative = inhibition, usual class: inhibitors; purified 12-hLO, xylenol orange hydroperoxide absorbance; P18054; also: potency is read from the fitted curve at half-maximal effect; nearly all actives have a fitted effect of over 55% in size
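Lipoxygenase turnover measured by absorbance at 573 and 405 nm after Fe-XO development. Human 12hLO 150 nM, arachidonate 40 uM, pH 7.0 Hepes buffer with detergent; 15 min compound preincubation, 30 min reaction.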
PNC inhibitor: blocks assembly of the perinucleolar compartment | PC3M PTB-GFP, PNC prevalence imaging, 16 h; active compounds read low | activity change (PNC), negative = inhibition, % at 10 µM | actives 3.1% (n = 140,000) | AID 2417;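 active = readout at or below -70, meaning at least 70% loss of cells showing the perinucleolar compartment, a nuclear body marking cancer cells; inconclusive = readout between -30 and a set limit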;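 also: plate controls were DMSO wells for no effect and camptothecin positive control wells for full effect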
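Compounds are pinned in duplicate onto adhered PC3M cells stably expressing GFP-tagged PTB and incubated 16 h at 37 C. Cells are then fixed, nuclei stained with Hoechst, and PNC-positive cells counted.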
ALOX15B inhib: inhibitors of human 15-lipoxygenase 2 (ALOX15B); Potency, µM (series often up to 57.1 µM), without a hit: at the highest dose activity change, negative = inhibition, usual class: inhibitors; actives 0.56% (n = 110,000); O15296; purified 15hLO-2, xylenol orange hydroperoxide absorbance; also: potency is read from the fitted curve at half-maximal effect; nearly all actives have a fitted effect of over 60% in size
Target sequence (O15296 whole entry, looked up): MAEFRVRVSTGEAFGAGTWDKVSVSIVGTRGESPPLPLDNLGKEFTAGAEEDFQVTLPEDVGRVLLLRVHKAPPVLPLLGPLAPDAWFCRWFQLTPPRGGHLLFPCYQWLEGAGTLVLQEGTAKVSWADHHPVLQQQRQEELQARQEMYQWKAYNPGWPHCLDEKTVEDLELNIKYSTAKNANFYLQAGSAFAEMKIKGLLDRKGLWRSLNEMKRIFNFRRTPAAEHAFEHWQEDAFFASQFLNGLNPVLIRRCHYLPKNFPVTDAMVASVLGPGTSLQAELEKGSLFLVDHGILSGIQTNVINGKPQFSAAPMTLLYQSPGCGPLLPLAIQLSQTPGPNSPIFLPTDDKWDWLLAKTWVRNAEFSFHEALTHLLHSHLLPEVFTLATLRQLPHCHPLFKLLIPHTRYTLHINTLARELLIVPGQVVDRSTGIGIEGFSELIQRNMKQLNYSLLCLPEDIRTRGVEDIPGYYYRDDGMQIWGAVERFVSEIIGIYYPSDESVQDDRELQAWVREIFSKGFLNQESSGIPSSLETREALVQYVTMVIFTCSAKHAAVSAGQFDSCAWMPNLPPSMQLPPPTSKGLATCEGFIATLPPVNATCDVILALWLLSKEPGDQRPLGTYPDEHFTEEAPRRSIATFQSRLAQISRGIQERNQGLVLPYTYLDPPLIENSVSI
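Read-out: hydroperoxide product oxidises ferrous iron, measured as xylenol orange complex via the 573-to-405 nm absorbance ratio after 30 min. Reaction: 50 nM enzyme, 15 min compound preincubation, 45 uM arachidonic acid, 90 min RT, Hepes pH 7.5 with Triton X-100.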
Numbers without * were called inactive; ? = inconclusive; nt = no result given; [ ] = remark or other dose. Unless noted, calls follow the shape of the dose curve; as a rule, active = well fitted curve in the direction sought with a large enough effect; inconclusive = small, poorly fitted or top-dose-only effect, or another doubt; inactive = no such curve, though single readings can be large; an effect the other way counts as inactive or inconclusive. Unless noted, % is scaled to controls: 0 for no effect and ±100 for the full control effect.

SMILES	12-hLO inh	PNC inhibitor	ALOX15B inhib
CC(C)CN1CCC2(CC1)CCN(C(=O)c1cccn1C)CC2	-6.3%	nt	-4.5%
COc1ccc(/C=N/n2c(SC)nnc2-c2ccccc2)c(OC)c1OC	-4.5%	-124.6*	-9.6%
CCOC(=O)c1cccc(NC(=O)CSc2nc3ccccc3c(=O)n2CCOC)c1	3.0%	?	-1.8%
O=c1[nH]nc(Cc2ccc(Cl)cc2Cl)c2ccccc12	0.9%	-9.1	-2.3%
COc1ccc(-n2c(=O)c(-c3cccs3)nc3cnc(N(C)C)nc32)cc1	nt	nt	-8.0%
Cn1c(SCC(=O)NCc2ccco2)nc2ccccc2c1=O	-7.1%	-19.5	4.2%
CCOc1ccccc1Nc1ncccc1C(=O)O	5.7%	-8.2	12.9%
COc1ccc(-n2c(-c3cccc(C)c3[N+](=O)[O-])n[nH]c2=S)cc1	-1.9%	-109.4*	?
O=C(CNC(=O)c1ccc(F)cc1)N/N=C/c1cn[nH]c1-c1ccccc1	-1.2%	-90.2*	nt
COc1ccc(-c2nc3cnc(OC)nc3n(C3CC3)c2=O)cc1	1.1%	nt	15.0%
Cc1cc(C)nc(NS(=O)(=O)c2ccc(NC(=O)c3ccco3)cc2)n1	-5.8%	-3.1	-7.6%
CCn1cc(C(C)NC(=O)COc2ccc(Cl)cc2C)c(C)n1 (centres undefined)	-0.7%	-95.0*	-2.6%
OC[C@@H]1[C@@H](c2ccc(F)cc2)C(c2ccc(F)cc2)=NN1c1ccccc1	-9.1%[0.00818 µM]	nt	-22.8%[0.0915 µM]
c1ccc(-c2nc(-n3nc4ccccc4n3)nc3ccccc23)cc1	-7.6%	5.6	-18.1%
C/C(=C\CNc1ncnc2c1ncn2[C@@H]1O[C@H](CO)[C@@H](O)[C@H]1O)CO	-2.3%[0.00818 µM]	nt	-6.0%[0.0915 µM]
COc1cc2cc(C#N)c(SCC(=O)N3CCOCC3)nc2cc1OC	-1.5%	-100.0*	nt
CCc1ccccc1NC1=NCC(=O)N1Cc1ccc2c(c1)OCO2	-0.1%	16.3	nt
COc1cc2cc(C)c(SCC(=O)N3CCOCC3)nc2cc1OC	-1.8%	-13.0	-1.0%
CN1CCN(c2ncc3ncc(=O)n(Cc4cccs4)c3n2)CC1	1.8%	nt	5.2%
COC(=O)CS	-2.7%	nt	-2.7%
CCCn1c(C)nc2c(NCc3ccccc3)nc(C)nc21	-4.8%	nt	37.5%
C/C(=C\C1CCCCC1)C(NC(=O)c1ccc(C(F)(F)F)cc1)c1ccc(-c2ccccc2)cc1 (centres undefined)	-0.8%	nt	10.4%
O=C(CN1CCSCC1)N/N=C/c1ccc(F)c(F)c1	-1.1%	-113.4*	0.5%
Cn1ncc(Cl)c1C(=O)Nc1ccncc1	3.2%	?	nt
COc1ccccc1-c1ccc2ncnc(N(C)C)c2c1	-0.5%	nt	12.9%
SMILES	12-hLO inh	PNC inhibitor	ALOX15B inhib
CCCOc1ccc(NC(=O)CC2C(=O)N(CC)C(=S)N2CCNC(C)=O)cc1 (centres undefined)	-1.2%	-113.4*	nt
CC(=O)N1C2(C=CC1(C)C(=O)NCc1ccccn1)CCCCC2 (centres undefined)	-3.5%	nt	15.2%
COc1ccccc1CN1CCC2(CCNCC2)CC1	1.3%	nt	35.8%
O=C(NC(=S)Nc1ccccc1N1CCCC1)c1ccccc1[N+](=O)[O-]	-5.9%	-20.3	nt
C[C@@]12C(=O)OC(=O)[C@@]1(C)[C@H]1CC[C@@H]2O1	2.3%	nt	9.7%
CC1(C(=O)NC2CCCC2)CCC(=O)N1Cc1ccccc1Cl (centres undefined)	5.5%	-87.6*	2.7%
Cc1ccc(C(C)C)c(OCc2ccc(C(=O)N/N=C/c3ccc(O)cc3O)cc2)c1	1.9%	-89.5*	nt
O=C(c1ccncc1)N1CCC2(CC1)CN(c1ccccc1)C2	2.1%	nt	3.2%
COc1cc(OC)c(C(=O)CCCCN2CCC3(CC2)NC(=O)NC3=O)cc1NS(=O)(=O)c1ccc(C(F)(F)F)cc1	-4.0%	nt	28.4%
COc1ccc(N/N=C(\C=N\O)C(=O)c2ccc(OC)cc2)cc1	-15.7%	-112.1*	?
COC(=O)c1cc(CNC(=O)c2cccc(Cl)c2)ccc1OC	2.1%	-88.9*	nt
Cc1ccc2nc(NC(=O)CSc3ncnc4c3oc3ccccc34)sc2c1	1.9%	-108.4*	-4.5%
CC(=O)OCCNc1cc(N2CCN(C)CC2)c2noc3c2c1C(=O)c1ccccc1-3	-1.3%	-92.6*	nt
Cc1cn([C@@H]2C[C@H](N=[N+]=N)[C@H](CO)O2)c(=O)[nH]c1=O	-1.7%[25.6 µM]	nt	6.2%[25.6 µM]
O=S(=O)(Nc1cc(Sc2cccc3cccnc23)c(O)c2ccccc12)c1ccccc1	-4.7%	-102.5*	nt
CCC1=C2CC[C@H]3C(=O)N(C)C(=O)[C@H]3[C@H]2[C@@]2(C)C(=O)N(CC(=O)OC)C(=O)N2C1=O	-4.8%	nt	25.7%
NS(=O)(=O)c1nc(S(=O)(=O)O)c2[nH]cnc2n1	-3.3%[11.4 µM]	nt	1.8%[11.4 µM]
CC1CCN(C(=O)c2cc(F)c(F)cc2Cl)CC1	3.0%	-100.0*	nt
CCOc1ccccc1NC(=S)NC(=O)CCCOc1ccc(Cl)cc1Cl	?	3.6	15.8µM*
O=c1ccn(C2OC(COP(=O)(O)OP(=O)(O)OP(=O)(O)O)C(O)C2O)c(=O)[nH]1 (centres undefined)	2.7%	nt	-2.9%
C=CCN1c2ccccc2[C@]23C[C@@H](C(=O)OC)N(S(=O)(=O)CCCC)C2=NC(C(=O)OC)=C(C(=O)OC)[C@H]13	-2.4%[11.4 µM]	nt	nt
O=[N+]([O-])c1ccc(N/N=C/c2c[nH]c3ccccc23)cc1	-21.2%	28.7	?
COc1ccccc1CN1CC[C@@]2(CCCN(C(C)=O)C2)C1	1.4%	nt	2.0%
O=c1[nH]ncn1-c1cccc(C(F)(F)F)c1	7.5%	-106.3*	nt
O=C(CN1CCCCC1)Nc1ccccc1	-0.1%	28.9	1.5%
SMILES	12-hLO inh	PNC inhibitor	ALOX15B inhib
O=c1[nH]c(Cl)nc2c1ncn2C1OC(CO)C(O)C1O (centres undefined)	-4.2%	nt	1.6%
CNc1ccccc(-c2ccc3cc4c(cc3n2)OCO4)c1=O	-2.0%	-109.0*	nt
COc1ccc(-c2n[nH]c(C)c2-c2cnn(-c3ccccc3)c2)c(O)c1	-28.8%	-1.4	nt
COC(=O)N[C@H](CC(C)=O)c1cccc(C(F)(F)F)c1	-2.2%	33.0	nt
CN1C(=O)c2ccc(C(=O)NCc3ccccc3)cc2C1=O	3.7%	-92.4*	-19.5%[11.4 µM]
CNc1ncnc2c1ncn2[C@H]1C[C@H](OP(=O)(O)O)[C@H](COP(=O)(O)O)O1	-2.7%	nt	8.9%
C=CCNS(=O)(=O)c1nc(C)c(Cl)c(C)c1C#N	2.5%	-84.8*	4.2%
CCOC(=O)C(C)n1cnc2c1c(=O)[nH]c(=O)n2C (centres undefined)	-1.5%	-100.0*	nt
O=C(O)c1ccccc1Nc1ccc([N+](=O)[O-])cc1	-5.1%	-86.9*	nt
O=C(COC(=O)c1ccco1)NC1CCCCC1	-1.2%	?	-7.4%
c1cncc(CSc2ncnc3nc[nH]c23)c1	0.6%[11.4 µM]	nt	5.2%[11.4 µM]
Cc1ccc(CSC(N)=Nc2ccccc2)cc1C	3.2%[11.4 µM]	nt	-1.2%[11.4 µM]
Cc1cc(C)c2nc(Cl)c(CN(Cc3ccco3)C(=O)Nc3ccccc3C)cc2c1	-0.8%	-90.4*	2.5%
